# This is a sample that favours compounds with a hit; in the whole collection about 15% have one here.
# DT40 TDP1 no CPT: qHTS for Inhibitors of human tyrosyl-DNA phosphodiesterase 1 (TDP1): qHTS in cells in absence of CPT. DT40 Tdp1-/- hTDP1 cells, no CPT, ATP luminescence, 48 h. Potency, µM (series often up to 46.2 µM), without a hit: at the top dose activity change, negative = growth inhibition, hits mostly inhibitors. 420,000 compounds, 15% hits. AID 686978, 2013; also: nearly all actives have a fitted effect of over 55% in size
#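 Chicken DT40 Tdp1-/- cells complemented with human TDP1, screened without camptothecin (DMSO vehicle only), 400 cells/well. Compounds pin-transferred, cells incubated at 37 °C for at least 48 hr. Growth read as ATP-dependent luminescence (CellTiter-Glo, 30 min at RT).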
# VP16 counter: VP16 counterscreen qHTS for inhibitors of ROR gamma transcriptional activity. AID 2546, 2010. Drosophila S2 Gal4-VP16 UAS-luciferase, luminescence, 20 h. Potency, µM (titrated, usually from 53.6 µM), inactives show at the top dose activity, negative = inhibition, actives largely listed as inhibitors. 310,000 compounds, 3.5% hits;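 also: Gal4-VP16 expression switched on by copper sulfate through the metallothionein promoter; nearly all actives have a fitted effect of over 50% in size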
# TDP1 cell CPT: qHTS for Inhibitors of human tyrosyl-DNA phosphodiesterase 1 (TDP1): qHTS in cells in presence of CPT; chicken DT40 Tdp1-/-;hTDP1 cells + 20 nM CPT, ATP luminescence, 48 h; Potency, µM (top dose mostly 46.2 µM), inactives show at the top dose activity change, negative = growth inhibition, usual class: inhibitors; 420,000 compounds, 12% hits; also: nearly all actives have a fitted effect of over 55% in size
#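 Chicken DT40 Tdp1-/- cells complemented with human TDP1, 400 cells/well, exposed to compounds plus 20 nM camptothecin for at least 48 h at 37 C; viability read as ATP content by CellTiter-Glo luminescence.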
# ALOX12 inh: Primary qHTS assay for inhibitors of human arachidonate 12S-lipoxygenase (ALOX12): Round 2; purified 12hLO, xylenol orange hydroperoxide absorbance; Potency, µM (titrated, usually from 108 µM), without a hit: at the highest dose activity change, negative = inhibition, actives largely listed as inhibitors; 580,000 compounds, 1.1% hits; AID 1671190, 2021
#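 Purified human 12hLO (150 nM final) in 25 mM Hepes, 0.01% Triton X-100, pH 7.0 was preincubated 15 min at room temperature with compound. Then 40 uM arachidonic acid was added, 30 min. Hydroperoxide was read by Fe-XO absorbance ratio 573/405 nm.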
# ELG1 repair inh: qHTS screen for small molecules that inhibit ELG1-dependent DNA repair in human embryonic kidney (HEK293T) cells expressing luciferase-tagged ELG1; HEK293T ELG1-luciferase reporter, luminescence, 16 h; DNA damage induced by 5-fluorouridine; Potency, µM (top dose mostly 46.1 µM), without a hit: at the top dose activity change, negative = inhibition, most hits filed as inhibitors; 330,000 compounds, 2.3% hits; AID 504467, 2011; also: nearly all actives have a fitted effect of over 55% in size
#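 Cells (2,000 per well) received 5-fluorouridine plus test compound or DMSO and were incubated 16 hr at 37 °C, 5% CO2. Luciferase activity was read by luminescence 30 min after ONE-Glo addition; signal suppression marked inhibition of damage-induced ELG1 function.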
# RORg inh: qHTS for inhibitors of ROR gamma transcriptional activity. Nuclear receptor ROR-gamma (Mus musculus), P51450. Drosophila S2 Gal4-RORgamma UAS-luciferase reporter, 20 h. Potency, µM (top dose mostly 53.6 µM), for inactives: at the top dose activity change, negative = inhibition, most hits filed as inhibitors. 310,000 compounds, 5.4% hits; also: nearly all actives have a fitted effect of over 60% in size
# Target sequence (P51450 whole entry, looked up, the tested form may be a part): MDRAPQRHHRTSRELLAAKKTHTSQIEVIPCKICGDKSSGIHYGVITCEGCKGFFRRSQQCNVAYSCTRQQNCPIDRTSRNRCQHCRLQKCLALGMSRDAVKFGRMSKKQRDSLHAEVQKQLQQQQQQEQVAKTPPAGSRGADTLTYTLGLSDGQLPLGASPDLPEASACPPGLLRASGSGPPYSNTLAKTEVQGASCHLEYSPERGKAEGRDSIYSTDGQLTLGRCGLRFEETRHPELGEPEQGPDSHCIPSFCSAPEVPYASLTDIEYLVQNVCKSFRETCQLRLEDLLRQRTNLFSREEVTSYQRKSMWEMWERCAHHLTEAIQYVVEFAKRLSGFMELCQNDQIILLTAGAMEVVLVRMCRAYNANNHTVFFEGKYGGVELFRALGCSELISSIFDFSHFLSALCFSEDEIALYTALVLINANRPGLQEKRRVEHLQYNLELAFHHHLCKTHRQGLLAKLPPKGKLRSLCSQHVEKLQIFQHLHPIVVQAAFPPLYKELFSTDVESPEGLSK
#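 Read-out: Photinus luciferase luminescence; inhibitors lower reporter signal. Insect Schneider cells with Gal4-ROR gamma fusion under metallothionein promoter, UAS reporter; 700 uM final copper sulfate induction, 20 hr, ambient temperature.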
# ELG1 FLuc counter: qHTS screen for small molecules that inhibit ELG1-dependent DNA repair: Hit Confirmation in Cell-Based Luciferin Assay; shares compounds with ELG1 repair inh; cell-free firefly luciferase luminescence counter-screen, ViewLux; Potency, µM (highest dose often 46.1 µM), without a hit: at the top dose activity change, negative = inhibition, most hits filed as inhibitors; 350 compounds, 3% hits; AID 624247, 2012
# ELG1-Luc inh: HTS assay for small molecules that inhibit ELG1-dependent DNA repair in human embryonic kidney (HEK293T) cells expressing luciferase-tagged ELG1: Hit Confirmation; shares compounds with ELG1 repair inh; HEK293T ELG1-luciferase levels, luminescence; cells co-treated with 5-fluorouridine; Potency, µM (titrated, usually from 46.1 µM), for inactives: top-dose activity change, negative = inhibition, actives largely listed as inhibitors; 670 compounds, 68% hits; also: nearly all actives have a fitted effect of over 55% in size
# ELG1-Luc MMS: inhibits ELG1-dependent repair under MMS stimulation in HEK293T cells; Potency, µM (series often up to 46.1 µM), for the others: at the top dose activity change, negative = inhibition, usual class: inhibitors; shares compounds with ELG1 repair inh; 670 compounds, 53% hits; HEK293T luciferase-tagged ELG1 level, MMS stimulated; also: nearly all actives have a fitted effect of over 60% in size
# ELG1 5-FU: qHTS screen for small molecules that inhibit ELG1-dependent DNA repair: Hit Confirmation with 5FU Viability | shares compounds with ELG1 repair inh | cell viability with 5-FU, ELG1-dependent repair | Potency, µM (titrated, usually from 46.1 µM), inactives show at the top dose activity change, negative = viability loss, usual class: cytotoxic | 670 tested, under 10 active;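 also: ELG1-luc HEK293T cells cotreated with 5-fluorouridine at 10 µM final; viability measured 16 h after compound addition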
# ELG1 MMS viab: qHTS screen for small molecules that inhibit ELG1-dependent DNA repair: Hit Confirmation with MMS Viability. 670 compounds, 33% hits. shares compounds with ELG1 repair inh. Potency, µM (doses to about 46.1 µM), without a hit: top-dose activity change, negative = viability loss, hits mostly cytotoxic. Cell viability with MMS, ELG1-dependent DNA repair. AID 624251, 2012;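 also: ELG1-luc HEK293T cells co-treated with 10 µM MMS; viability read 16 h after compound addition; nearly all actives have a fitted effect of over 60% in size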
# Cell viab unstim: qHTS screen for small molecules that inhibit ELG1-dependent DNA repair: Hit Confirmation with Unstimulated Viability Assay. AID 624252, 2012. Potency, µM (highest dose often 45.9 µM), inactives show top-dose activity change, negative = loss of viability, actives largely listed as cytotoxic. shares compounds with ELG1 repair inh. cell viability counter-screen, unstimulated, luminescence. 900 compounds, 8% hits;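 also: compound exposure lasted 16 hours before reading; nearly all actives have a fitted effect of over 55% in size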
# FLuc biochem: qHTS screen for small molecules that inhibit ELG1-dependent DNA repair: Hit Confirmation in Biochemical Luciferin Assay; AID 624253, 2012; shares compounds with ELG1 repair inh; Potency, µM (highest dose often 57.5 µM), for inactives: at the highest dose activity, negative = inhibition, hits mostly inhibitors; 350 compounds, 10% hits; purified firefly luciferase, luminescence counter-screen
# An asterisk follows results filed as active; ? = inconclusive; . = no result shown. Calls follow the shape of the dose curve; as a rule, active = well fitted curve in the direction sought with a large enough effect; inconclusive = small, poorly fitted or top-dose-only effect, or another doubt; inactive = no such curve, though single readings can be large; an effect the other way counts as inactive or inconclusive. % is scaled to controls: 0 for no effect and ±100 for the full control effect; potency is read from the fitted curve at half-maximal effect.
SMILES,DT40 TDP1 no CPT,VP16 counter,TDP1 cell CPT,ALOX12 inh,ELG1 repair inh,RORg inh,ELG1-Luc inh,ELG1-Luc MMS,ELG1 5-FU,ELG1 MMS viab,Cell viab unstim,others
Cc1ccc(NC(=O)C(c2ccccc2)C2CCCC2)cc1C (stereo not drawn),.,.,.,12.7%,.,.,.,.,.,.,.,
CCOC(=O)c1cc(-c2ccc([N+](=O)[O-])cc2)nc2c1c(=O)[nH]c(=O)n2Cc1ccccc1,5.8µM*,-21.5%,7.31µM*,-19.8%,26.3%,4.2%,.,.,.,.,-19.1%,ELG1 FLuc counter=61.0%;FLuc biochem=-8.0%
Cn1c(=O)c2c(ncn2CC(=O)OCCCC(=O)c2ccc(Br)cc2)n(C)c1=O,6.51µM*,.,18.4µM*,1.6%,?,.,?,2.5µM*,-2.2%,2.23µM*,?,ELG1 FLuc counter=-2.9%;FLuc biochem=2.1%
COc1cc(C)c2c(=O)cc(-c3ccccc3)oc2c1,?,5.9%,?,.,.,14.0%,.,.,.,.,-6.4%,
NC(=O)C1CCN(c2ccc(S(=O)(=O)N3CCC(Cc4ccccc4)CC3)cn2)CC1,13µM*,0.6%,?,-4.7%,?,-13.1%,-14.6%,1.99µM*,-10.3%,2.5µM*,?,
N=c1c2c(ncn1CCCO)Oc1ccc3ccccc3c1C2c1ccccc1 (stereo not drawn),?,0.5%,?,?,?,-18.1%,.,.,.,.,.,
Brc1ccc(-c2csc3ncnc(Sc4nnc(C5CC5)o4)c23)cc1,.,.,.,10.1%,.,.,.,.,.,.,.,
COCc1nnc(NC(=O)CCc2ccc(-c3ccc(C)cc3)o2)s1,.,.,.,-19.4%,.,.,.,.,.,.,.,
CC(=O)Nc1ccc(SCC(=O)c2cc(C)n(Cc3cccs3)c2C)cc1,-23.4%,?,-15.8%,-2.7%,?,-0.6%,.,.,.,.,?,ELG1 FLuc counter=?;FLuc biochem=13µM*
O=C(NCc1cccs1)c1cc(-c2ccccc2)on1,-18.0%,5.5%,-13.0%,-8.4%,?,-36.5%,.,.,.,.,-13.6%,ELG1 FLuc counter=76.6%;FLuc biochem=?
Cc1ccc(-c2nc(C)sc2CC(=O)OCC(=O)Nc2cccc([N+](=O)[O-])c2)cc1,-27.8%,-1.6%,-22.1%,2.0%,23.4%,-14.5%,.,.,.,.,.,
O=C(NCCN1C(=O)S/C(=C\c2ccc(Cl)c(Cl)c2)C1=O)c1cnccn1,?,5.0%,?,12.7%,-2.0%,14.0%,.,.,.,.,.,
O=c1[nH]c2ccc(Cl)cc2c(O)c1-c1ccccc1,-1.1%,-10.2%,6.7%,163.4%,?,0.7%,.,.,.,.,.,
COc1cccc(-c2cc(CNC(=O)C(c3ccc(F)cc3)N(C)C)no2)c1 (stereo not drawn),.,.,.,-1.7%,.,.,.,.,.,.,.,
Cc1cccc(CN(CC(=O)N/N=C/c2ccco2)S(=O)(=O)c2ccc(Cl)cc2)c1,?,-25.2%,?,?,-18.7%,-34.2%,.,.,.,.,.,
COc1cc(OC)c2c(-c3cccc(-c4ccc(C#N)cc4)c3)cc(=O)oc2c1,4.11µM*,-6.3%,2.06µM*,?,4.61µM*,5.6%,?,7.91µM*,?,7.05µM*,?,
COc1cc(C(=O)Nc2ccccc2C(=O)Nc2ccccn2)cc(OC)c1OC,3.26µM*,-2.7%,4.61µM*,?,2µM*,-1.7%,3.53µM*,12.5µM*,?,?,?,
CCOC(=O)c1c(C)[nH]c(C(=O)NNC(=O)c2ccccc2F)c1C,1.9%,.,-0.8%,-3.9%,?,.,.,.,.,.,-9.1%,
COc1cc2cc(CN(Cc3cccnc3)C(=O)Nc3ccccc3F)c(=O)[nH]c2cc1OC,?,8.9%,?,-6.9%,5.8µM*,-1.3%,9.97µM*,0.6%,?,-1.2%,-8.3%,ELG1 FLuc counter=-5.0%;FLuc biochem=-13.9%
C=CCNCc1ccsc1,.,.,.,-23.6%,.,.,.,.,.,.,.,
C=CC[C@@H](CC(=O)NCCO)C(=O)NC[C@H](OC(=O)[C@@H](CC=C)Cc1ccc(F)cc1)c1ccccc1,11.6µM*,.,14.6µM*,-2.1%,3.26µM*,.,?,14.1µM*,?,-19.6%,-14.4%,
